# Reference: PubChem BioAssay (NCATS)
# Several values for one entry are separate records, joined by “and”; a condition that tells them apart may be missing. Equal values may be shown once. Records with an inconclusive call do not appear. Where a call stands in place of a potency, no number is given. A structure can be active in one record and inactive in another. Activity calls are given as the source filed them. Unless noted, calls come from the whole dose curve; as a rule, active = well fitted curve in the direction sought with a large enough effect; inconclusive = small, poorly fitted or top-dose-only effect, or another doubt; inactive = no such curve, though single readings can be large; an effect the other way counts as inactive or inconclusive.
# Columns and labels:
# [1] = molecular target: Rap guanine nucleotide exchange factor 3 (Homo sapiens) (UniProt O95398); test: Confirmatory qHTS for antagonist of cAMP-regulated guanine nucleotide exchange factor 3 (EPAC1) (AID 1645880); note: nearly all actives have a fitted effect of over 55% in size; note: potency is the fitted concentration of half-maximal effect
# Method in brief: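 Released BODIPY-GDP fluoresces less than Rap1-bound BODIPY-GDP; the signal is followed at 480/540 nm at 5-min intervals over 30 min, after 5 min at room temperature. Reactions contain 100 nM EPAC1, 250 nM RAP1B-BODIPY-GDP and 50 uM GDP; results are normalized to ATA and DMSO.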
# [2] = molecular target: Rap guanine nucleotide exchange factor 3 (Homo sapiens) (UniProt O95398); test: Confirmatory qHTS for agonist of cAMP-regulated guanine nucleotide exchange factor 3 (EPAC1) (AID 1645881);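 note: EPAC1 catalysed release of BODIPY-GDP from Rap1B seen as fluorescence loss; nearly all actives have a fitted effect of over 75% in size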
# [3] = molecular target: Rap guanine nucleotide exchange factor 4 (Homo sapiens) (UniProt Q8WZA2); test: Confirmatory qHTS for agonist of cAMP-regulated guanine nucleotide exchange factor 4 (EPAC2) (AID 1645884);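 note: nucleotide exchange releases bodipy-GDP from Rap1 and this lowers its fluorescence; nearly all actives have a fitted effect of over 65% in size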
# [4] = molecular target: Rap guanine nucleotide exchange factor 4 (Homo sapiens) (UniProt Q8WZA2); test: Confirmatory qHTS for antagonist of cAMP-regulated guanine nucleotide exchange factor 4 (EPAC2) (AID 1645885); note: nearly all actives have a fitted effect of over 25% in size; note: potency is the fitted concentration of half-maximal effect
# [5] = molecular target: Rap guanine nucleotide exchange factor 3 (Homo sapiens) (UniProt O95398); test: Counterscreen qHTS for antagonist of cAMP-regulated guanine nucleotide exchange factor 3 (EPAC1) (AID 1645888)
# Method in brief: (§1)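 Rap1B–BODIPY-GDP (250 nM) with 50 uM GDP; compounds pin-transferred to 9.74 nM–152 uM final (activator) or from 7.32 nM upwards (inhibitor). Fluorescence Ex/Em 480/540 nm read at 5 and 30 min, then after adding cAMP or buffer, at room temperature.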
# [6] = molecular target: Rap guanine nucleotide exchange factor 3 (Homo sapiens) (UniProt O95398); test: Counterscreen qHTS for agonist of cAMP-regulated guanine nucleotide exchange factor 3 (EPAC1) (AID 1645889); note: nearly all actives have a fitted effect of over 40% in size
# Method in brief: as §1
# [7] = molecular target: Catechol O-methyltransferase (Homo sapiens) (UniProt P21964); test: Confirmatory Screen for Target Class Profiling of Small Molecule Inhibitors of Methyltransferases (AID 1745852; calls by dose curve; note: potency is the fitted concentration of half-maximal effect); conditions: MTase-Glo luminescence, SAH detection, recombinant enzyme, stronger effect = lower value; measured here: COMT max response unless noted
# [8] = molecular target: Guanidinoacetate N-methyltransferase (Homo sapiens) (UniProt Q14353); test: as above; conditions: MTase-Glo luminescence, SAH detection, recombinant enzyme; activity change, negative = inhibition: at 57.3 µM (top of the series)
# [9] = molecular target: Nicotinamide N-methyltransferase (Homo sapiens) (UniProt P40261); test: as above; conditions: MTase-Glo luminescence, SAH detection, recombinant enzyme, stronger effect = lower value; measured here: NNMT max response unless noted
# [10] = molecular target: Phenylethanolamine N-methyltransferase (Homo sapiens) (UniProt P11086); test: as above; conditions: MTase-Glo luminescence, SAH detection, recombinant enzyme, stronger effect = lower value; measured here: PNMT max response unless noted
# [11] = molecular target: Metallo-beta-lactamase type 2 (Klebsiella pneumoniae) (UniProt C7C422); test: qHTS to identify inhibitors of the New Delhi Metallo-beta-lactamase (NDM): assay validation screen against the NCATS LOPAC Collection (AID 1794843);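 note: nitrocefin turnover by NDM-1 measured as 485 nm absorbance at plateau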
# Method in brief: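 Enzyme 2 nM final, 50 mM HEPES pH 7.0, 1 uM ZnSO4, 0.01% Tween20; cpds in DMSO, preincub w/ enzyme; + nitrocefin (50 uM stock); A485 at plateau; no-enzyme column as blank.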
# [12] = molecular target: Glutathione peroxidase 1 (Homo sapiens) (UniProt P07203); test: Primary qHTS Assay for Inhibitors of Recombinant Selenoprotein Glutathione Peroxidase 1 (GPX1) (AID 1845191); note: nearly all actives have a fitted effect of over 65% in size; note: potency is the fitted concentration of half-maximal effect
# Method in brief: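 GR-coupled readout: NADPH consumption tracked by fluorescence, ex 340/em 450 nm, at t=0 and after 15 min at RT. Final mix 10 nM GPX1, 1 mM GSH, 0.5 mM CHP, 0.5 mM NADPH, 100 nM GR, 0.01% BSA, following 30 min enzyme–compound preincubation.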
# [13] = NCATS anti-infectives library activity on HEK293 viability as a counter-qHTS vs the C. elegans viability qHTS (AID 1745854);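 note: HEK293 cells exposed to compounds for 24 hr before the viability read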
# Method in brief: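 Compound titrations (final up to 41.7 uM) were incubated with HEK293 cells for 24 hr at 37C under 5% CO2. Viable cells were quantified with CellTiter-Glo after 10 min at ambient temperature.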
# [14] = molecular target: Phospholipid hydroperoxide glutathione peroxidase GPX4 (Homo sapiens) (UniProt P36969); test: Primary qHTS Assay for Inhibitors of Recombinant Selenoprotein Glutathione Peroxidase 4 (GPX4) (AID 1845192); note: nearly all actives have a fitted effect of over 65% in size
# Method in brief: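 Steps: GPX4 plus compound, 30 min RT; add GR/GSH/NADPH master mix; start with cumene hydroperoxide; read 340/450 nm fluorescence at 0 and 15 min. Finals were 200 nM GPX4, 1 mM GSH, 0.5 mM CHP, 0.5 mM NADPH, 100 nM GR.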
# [15] = NCATS anti-infectives library activity on the primary C. elegans qHTS viability assay (AID 1745855; calls by dose curve; note: potency is the fitted concentration of half-maximal effect)
# Method in brief: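 Titration-based screen in worms: eggs hatched overnight in M9, L1 larvae fed TOP10 capsules in S medium with compound, incubated 21 °C for 7 days; fluorescent objects gated by size and intensity at days 0, 3 and 7.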
# [16] = Viability counterscreen for antagonist of constitutive androstane receptor (CAR) against the NCATS DSHEA and TCM libraries (AID 1794837);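 note: compound exposure lasted 24 h before viability reading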
# Method in brief: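 HepG2-CYP2B6-hCAR cells (2,500/well) were allowed to attach for 5 h, then exposed to compounds with 48 uM CITCO for 24 h at 37C. Viability was read by CellTiter-Fluor fluorescence after 1 h.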
# [17] = Viability counterscreen for agonist of constitutive androstane receptor (CAR) against the NCATS DSHEA and TCM libraries (AID 1794838)
# Method in brief: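 HepG2-CYP2B6-hCAR cells (2,500/well) attached 5 h, then got compounds plus 0.75 uM PK11195 final. After 24 h at 37C, viability read by CellTiter-Fluor fluorescence (Ex/Em 405/540 nm).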
# [18] = molecular target: Nuclear receptor subfamily 1 group I member 3 (Homo sapiens) (UniProt Q14994); test: Primary qHTS for agonist of constitutive androstane receptor (CAR) against the NCATS DSHEA and TCM libraries (AID 1794839);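 note: HepG2 cells expressing human CAR with a CYP2B6 reporter plus PK11195 antagonist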
# Method in brief: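 HepG2-CYP2B6-hCAR cells (2,500/well) were attached for 5 h, then treated for 24 h at 37 °C with compounds plus 0.75 µM PK11195. Luciferase luminescence (ONE-Glo) was read, with CellTiter-Fluor viability (Ex/Em 405/540 nm).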
# [19] = HepG2 viability counterscreen (readout 2: ATP content) against the NCATS DSHEA and TCM libraries (AID 1794840);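 note: HepG2 cells exposed to substances for about 24 h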
# Method in brief: (§2)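 HepG2 cells (1,000 cells/well) attached ~4 h, then treated ~24 h at 37C with substances. Protease activity read by GF-AFC (25 uM final, 30 min, Ex/Em 380/510 nm); ATP content then by CellTiter-Glo luminescence.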
# [20] = HepG2 viability counterscreen (readout 1: protease activity) against the NCATS DSHEA and TCM libraries (AID 1794841);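 note: cells exposed to compounds for about 24 h before the protease read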
# Method in brief: as §2
# Sequence of Phenylethanolamine N-methyltransferase (Homo sapiens) (P11086 whole entry, looked up): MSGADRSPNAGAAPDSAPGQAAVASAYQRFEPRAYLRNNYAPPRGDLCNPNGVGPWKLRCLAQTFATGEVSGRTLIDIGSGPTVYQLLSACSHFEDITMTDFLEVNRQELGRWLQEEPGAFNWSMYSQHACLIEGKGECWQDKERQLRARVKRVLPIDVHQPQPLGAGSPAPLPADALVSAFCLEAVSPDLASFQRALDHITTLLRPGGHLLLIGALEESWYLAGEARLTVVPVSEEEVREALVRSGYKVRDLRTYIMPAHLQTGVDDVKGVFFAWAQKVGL
# Sequence of Glutathione peroxidase 1 (Homo sapiens) (P07203 whole entry, looked up): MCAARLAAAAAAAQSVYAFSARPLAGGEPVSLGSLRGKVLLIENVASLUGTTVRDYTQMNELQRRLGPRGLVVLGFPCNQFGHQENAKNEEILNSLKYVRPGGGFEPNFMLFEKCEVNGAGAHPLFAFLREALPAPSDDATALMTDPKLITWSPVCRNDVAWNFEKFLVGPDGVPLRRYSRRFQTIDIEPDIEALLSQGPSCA
# Sequence of Metallo-beta-lactamase type 2 (Klebsiella pneumoniae) (C7C422 whole entry, looked up): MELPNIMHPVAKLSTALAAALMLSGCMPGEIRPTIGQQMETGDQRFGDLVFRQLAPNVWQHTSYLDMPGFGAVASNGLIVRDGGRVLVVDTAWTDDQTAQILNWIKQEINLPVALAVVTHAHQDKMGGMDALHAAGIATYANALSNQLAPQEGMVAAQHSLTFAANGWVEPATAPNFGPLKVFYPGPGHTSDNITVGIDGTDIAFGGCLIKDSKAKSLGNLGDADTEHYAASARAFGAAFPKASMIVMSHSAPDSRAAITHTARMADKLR
# Sequence of Rap guanine nucleotide exchange factor 3 (Homo sapiens) (O95398 whole entry, looked up): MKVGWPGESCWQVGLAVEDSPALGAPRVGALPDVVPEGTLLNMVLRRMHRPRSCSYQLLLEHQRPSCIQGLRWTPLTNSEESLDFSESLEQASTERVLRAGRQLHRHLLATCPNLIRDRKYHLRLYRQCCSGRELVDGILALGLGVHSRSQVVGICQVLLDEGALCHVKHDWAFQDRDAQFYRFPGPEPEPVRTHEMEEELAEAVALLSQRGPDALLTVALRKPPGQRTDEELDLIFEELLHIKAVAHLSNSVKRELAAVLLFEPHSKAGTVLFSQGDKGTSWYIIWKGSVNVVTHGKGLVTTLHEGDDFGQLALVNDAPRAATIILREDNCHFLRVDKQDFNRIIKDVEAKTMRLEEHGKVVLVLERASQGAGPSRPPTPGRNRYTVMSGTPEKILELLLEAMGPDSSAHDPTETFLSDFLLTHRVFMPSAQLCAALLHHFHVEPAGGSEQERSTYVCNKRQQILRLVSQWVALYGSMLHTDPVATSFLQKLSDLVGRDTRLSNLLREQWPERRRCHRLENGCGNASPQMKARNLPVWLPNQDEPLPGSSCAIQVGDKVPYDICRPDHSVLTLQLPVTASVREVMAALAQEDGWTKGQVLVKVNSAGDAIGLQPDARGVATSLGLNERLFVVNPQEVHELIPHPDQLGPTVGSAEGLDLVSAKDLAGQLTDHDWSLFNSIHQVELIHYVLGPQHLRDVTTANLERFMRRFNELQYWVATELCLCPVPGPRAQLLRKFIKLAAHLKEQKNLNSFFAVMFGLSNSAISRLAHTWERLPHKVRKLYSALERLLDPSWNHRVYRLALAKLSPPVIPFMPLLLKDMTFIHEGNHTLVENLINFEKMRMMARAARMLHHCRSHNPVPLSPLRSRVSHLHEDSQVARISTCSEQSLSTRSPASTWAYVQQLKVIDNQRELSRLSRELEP
# Sequence of Rap guanine nucleotide exchange factor 4 (Homo sapiens) (Q8WZA2 whole entry, looked up): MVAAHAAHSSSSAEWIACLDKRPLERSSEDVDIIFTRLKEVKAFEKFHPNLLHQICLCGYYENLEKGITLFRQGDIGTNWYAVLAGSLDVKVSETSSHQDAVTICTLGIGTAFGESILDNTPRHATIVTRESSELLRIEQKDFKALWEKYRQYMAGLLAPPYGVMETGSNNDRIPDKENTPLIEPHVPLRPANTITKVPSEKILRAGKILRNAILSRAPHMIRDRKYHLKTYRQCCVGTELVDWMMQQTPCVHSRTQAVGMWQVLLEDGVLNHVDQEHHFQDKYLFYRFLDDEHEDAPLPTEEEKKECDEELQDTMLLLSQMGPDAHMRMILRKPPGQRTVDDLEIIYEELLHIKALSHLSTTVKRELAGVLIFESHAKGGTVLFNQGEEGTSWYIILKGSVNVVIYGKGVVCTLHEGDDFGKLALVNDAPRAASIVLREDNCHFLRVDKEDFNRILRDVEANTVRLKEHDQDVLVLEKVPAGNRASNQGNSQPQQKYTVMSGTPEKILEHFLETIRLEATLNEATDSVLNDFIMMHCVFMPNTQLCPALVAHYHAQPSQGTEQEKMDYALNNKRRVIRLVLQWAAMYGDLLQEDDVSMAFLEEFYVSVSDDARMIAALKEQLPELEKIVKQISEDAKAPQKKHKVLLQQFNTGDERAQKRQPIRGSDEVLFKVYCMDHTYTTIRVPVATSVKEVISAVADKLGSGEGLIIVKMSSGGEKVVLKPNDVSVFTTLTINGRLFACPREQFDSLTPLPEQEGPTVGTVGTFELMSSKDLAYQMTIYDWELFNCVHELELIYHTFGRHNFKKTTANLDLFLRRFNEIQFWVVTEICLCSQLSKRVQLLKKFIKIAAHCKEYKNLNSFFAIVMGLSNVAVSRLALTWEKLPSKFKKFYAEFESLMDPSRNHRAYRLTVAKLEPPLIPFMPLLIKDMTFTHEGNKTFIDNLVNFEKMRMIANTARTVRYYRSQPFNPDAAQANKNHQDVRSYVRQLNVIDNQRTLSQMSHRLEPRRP
# Sequence of Phospholipid hydroperoxide glutathione peroxidase GPX4 (Homo sapiens) (P36969 whole entry, looked up): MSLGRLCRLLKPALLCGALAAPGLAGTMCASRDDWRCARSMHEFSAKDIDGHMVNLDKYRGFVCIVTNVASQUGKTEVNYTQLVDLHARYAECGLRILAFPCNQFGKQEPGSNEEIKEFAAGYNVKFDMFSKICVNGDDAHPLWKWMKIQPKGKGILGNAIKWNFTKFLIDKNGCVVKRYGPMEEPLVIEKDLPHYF
# Sequence of Nicotinamide N-methyltransferase (Homo sapiens) (P40261 whole entry, looked up): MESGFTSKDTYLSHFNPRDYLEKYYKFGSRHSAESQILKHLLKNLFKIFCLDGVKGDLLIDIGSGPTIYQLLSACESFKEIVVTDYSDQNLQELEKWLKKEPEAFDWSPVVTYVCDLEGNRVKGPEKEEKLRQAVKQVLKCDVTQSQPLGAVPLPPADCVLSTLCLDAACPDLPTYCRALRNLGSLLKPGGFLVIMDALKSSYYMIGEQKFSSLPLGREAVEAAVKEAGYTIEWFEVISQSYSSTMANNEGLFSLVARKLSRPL
# Sequence of Catechol O-methyltransferase (Homo sapiens) (P21964 whole entry, looked up): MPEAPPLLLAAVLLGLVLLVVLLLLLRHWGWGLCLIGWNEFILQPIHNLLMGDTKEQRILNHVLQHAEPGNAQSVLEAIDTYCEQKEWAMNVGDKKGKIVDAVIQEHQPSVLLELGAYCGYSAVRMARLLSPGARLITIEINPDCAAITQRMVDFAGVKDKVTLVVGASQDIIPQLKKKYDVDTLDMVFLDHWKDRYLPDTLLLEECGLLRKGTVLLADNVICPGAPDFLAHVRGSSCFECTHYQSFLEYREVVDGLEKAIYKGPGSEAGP
# Sequence of Nuclear receptor subfamily 1 group I member 3 (Homo sapiens) (Q14994 whole entry, looked up): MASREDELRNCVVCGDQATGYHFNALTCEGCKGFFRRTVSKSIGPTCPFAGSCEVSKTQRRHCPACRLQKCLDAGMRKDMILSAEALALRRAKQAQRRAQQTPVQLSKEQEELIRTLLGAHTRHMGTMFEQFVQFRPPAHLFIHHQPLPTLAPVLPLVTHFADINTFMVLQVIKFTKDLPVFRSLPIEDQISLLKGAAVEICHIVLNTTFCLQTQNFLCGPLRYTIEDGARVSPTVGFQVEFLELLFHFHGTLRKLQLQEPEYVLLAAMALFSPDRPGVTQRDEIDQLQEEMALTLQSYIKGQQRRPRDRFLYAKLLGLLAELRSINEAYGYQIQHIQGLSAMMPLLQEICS
compound,measurement,setting,value
CC(C)c1ccc2c(c1)c(SC(C)(C)C)c(CC(C)(C)C(=O)O)n2Cc1ccc(Cl)cc1,Potency,[1],inactive and 30.1 µM (active) and 35.2 µM (active)
same,outcome,[2],inactive
same,outcome,[3],inactive
same,Potency,[4],inactive and 19 µM (active) and 27.8 µM (active)
same,outcome,[5],inactive
same,outcome,[6],inactive
same,activity,[7],-0.145%
same,Potency,[8],30.6 µM (active)
same,activity,[9],-41.8%
same,activity,[10],-5.81%
same,outcome,[11],inactive
CCN(CC)C(=S)SSC(=S)N(CC)CC,activity,[7],-3.32%
same,"activity change, negative = inhibition",[8],4.64%
same,activity,[9],-10.3%
same,activity,[10],-2.02%
same,Potency,[12],inactive
COC(=O)N[C@H](C(=O)N[C@@H](Cc1ccccc1)[C@@H](O)CN(Cc1ccc(-c2ccccn2)cc1)NC(=O)[C@@H](NC(=O)OC)C(C)(C)C)C(C)(C)C,outcome,[13],inactive
same,Potency,[12],inactive
same,Potency,[14],inactive
CCOC(=O)C1=C[C@@H](OC(CC)CC)[C@H](NC(C)=O)[C@@H](N)C1,outcome,[13],inactive
same,Potency,[15],inactive
same,Potency,[12],inactive
Oc1ccc(OCc2ccccc2)cc1,outcome,[13],inactive
same,Potency,[12],inactive
same,Potency,[14],inactive
O=c1ccc2ccc(O)c(O)c2o1,activity,[7],197%
same,"activity change, negative = inhibition",[8],2.41%
same,activity,[9],-4.08%
same,activity,[10],2.42%
same,outcome,[11],inactive
same,Potency,[12],inactive
same,Potency,[14],inactive
N[C@@H](Cc1cc(I)c(Oc2cc(I)c(O)c(I)c2)c(I)c1)C(=O)O,activity,[7],-6.89%
same,"activity change, negative = inhibition",[8],-4.64%
same,activity,[9],-9.69%
same,activity,[10],-6.64%
same,Potency,[12],inactive
same,Potency,[14],inactive
CN(C)C(=O)COC(=O)Cc1ccc(OC(=O)c2ccc(N=C(N)N)cc2)cc1,outcome,[13],inactive
same,Potency,[12],inactive
same,Potency,[14],inactive
CC1(C)NC(=O)N(c2ccc([N+](=O)[O-])c(C(F)(F)F)c2)C1=O,outcome,[11],inactive
same,Potency,[12],inactive
O=C(CCc1ccc(O)cc1)c1c(O)cc(O)cc1O,outcome,[11],inactive
same,Potency,[12],inactive
Cn1c(NCCN(CCO)CCCc2ccc([N+](=O)[O-])cc2)cc(=O)n(C)c1=O,Potency,[12],inactive
C[C@@H](c1ncncc1F)[C@](O)(Cn1cncn1)c1ccc(F)cc1F,outcome,[11],inactive
same,Potency,[12],inactive
same,Potency,[14],inactive
O=C1c2ccccc2-c2n[nH]c3cccc1c23,outcome,[11],inactive
same,Potency,[12],inactive
same,Potency,[14],inactive
COc1ccccc1N1CCN(CCN(C(=O)C2CCCCC2)c2ccccn2)CC1,outcome,[11],inactive
same,Potency,[14],inactive
COc1cc2c(cc1OC)C1CC(=O)C(CC(C)C)CN1CC2 (centres undefined),outcome,[11],inactive
same,Potency,[12],inactive
same,Potency,[14],inactive
Cc1cccc(-c2[nH]ncc2-c2ccc3ncccc3n2)n1,outcome,[11],inactive
same,Potency,[12],inactive
same,Potency,[14],inactive
CCOC(=O)C(C)Oc1cccc2c(=O)n(CC(=O)Nc3ccc4c(c3)OCCO4)ccc12 (centres undefined),outcome,[11],inactive
same,Potency,[14],inactive
Oc1ccc(-c2nc(-c3ccc(F)cc3)c(-c3ccncc3)[nH]2)cc1,outcome,[11],inactive
same,Potency,[12],inactive
O=c1c(O)c(-c2ccc(O)cc2O)oc2cc(O)cc(O)c12,outcome,[11],inactive
same,Potency,[12],inactive
O=C(c1ccccc1)c1ccc2n1CCC2C(=O)O (centres undefined),outcome,[11],inactive
same,Potency,[14],inactive
c1cnc2cc3c(cc2n1)C1CNCC3C1,outcome,[11],inactive
same,Potency,[14],inactive
CC1(C)C(=O)N(CCN2CCC(C(=O)c3ccc(F)cc3)CC2)c2ccccc21,outcome,[11],inactive
same,Potency,[12],inactive
O=Nc1c(-c2c(O)[nH]c3cc(Br)ccc23)[nH]c2ccccc12,outcome,[11],inactive
same,Potency,[14],inactive
COc1cc2nc(N3CCN(C(=O)C4CCCO4)CC3)nc(N)c2cc1OC (centres undefined),Potency,[12],inactive
S=c1nc[nH]c2nc[nH]c12,Potency,[15],inactive
same,Potency,[14],inactive
O=c1cc(N2CCOCC2)oc2c(-c3ccccc3)cccc12,outcome,[11],inactive
same,Potency,[12],inactive
COc1cc(C(C)=O)ccc1OCCCN1CCC(c2noc3cc(F)ccc23)CC1,Potency,[12],inactive
Cc1cc(O)c2c(c1)C(=O)c1cc(O)cc(O)c1C2=O,outcome,[16],inactive
same,outcome,[17],inactive
same,outcome,[18],inactive
same,outcome,[19],inactive
same,outcome,[20],inactive
same,outcome,[11],inactive
O=C(O)c1cccnc1Nc1cccc(C(F)(F)F)c1,outcome,[11],inactive
same,Potency,[12],inactive
same,Potency,[14],inactive
CN(C)CCCC1(c2ccc(F)cc2)OCc2cc(C#N)ccc21 (centres undefined),outcome,[11],inactive
same,Potency,[12],inactive
same,Potency,[14],inactive
COCCCOc1ccnc(CS(=O)c2nc3ccccc3[nH]2)c1C (centres undefined),Potency,[12],inactive and 14.3 µM (active)
CNC[C@H](O)c1ccc(O)c(O)c1,outcome,[11],inactive
same,Potency,[12],inactive
same,Potency,[14],inactive
Cc1cccc(C#Cc2ccccc2)n1,outcome,[11],inactive
same,Potency,[12],inactive
C[C@@H](N)C1CCC(C(=O)Nc2ccncc2)CC1 (some centres undefined),outcome,[11],inactive
same,Potency,[12],inactive
same,Potency,[14],inactive
Nc1nc(N)c(N=O)c(OCC2CCCCC2)n1,outcome,[11],inactive
same,Potency,[12],inactive
CC(C)C[C@H](NC(=O)[C@H](Cc1ccccc1)NC(=O)c1cnccn1)B(O)O,Potency,[15],2.3 µM (active)
same,Potency,[14],inactive
NC(=NCc1ccccc1)NC(=O)c1nc(Cl)c(N)nc1N,outcome,[11],inactive
same,Potency,[12],inactive
CN(C)C(=O)[C@H](O)[C@H](Cc1ccccc1)NC(=O)c1cc2cc(Cl)ccc2[nH]1,outcome,[11],inactive
same,Potency,[12],inactive
same,Potency,[14],inactive
Nc1nc(OCc2ccccc2)c2[nH]cnc2n1,outcome,[11],inactive
same,Potency,[12],inactive
same,Potency,[14],inactive
NCCCCNCCCN,outcome,[11],inactive
O=c1c(O)c(-c2cc(O)c(O)c(O)c2)oc2cc(O)cc(O)c12,outcome,[11],inactive
same,Potency,[12],inactive
same,Potency,[14],inactive
CCOC(=O)C1=C(O)C(=O)N(Cc2ccccc2)C1,outcome,[11],inactive
same,Potency,[14],inactive
Clc1ccc2c(N3CCN(CCCN4CCN(c5ccnc6cc(Cl)ccc56)CC4)CC3)ccnc2c1,outcome,[11],inactive
same,Potency,[12],inactive
same,Potency,[14],inactive
O=C1c2c(O)cc(O)cc2OC(c2ccc(O)c(O)c2)C1O (centres undefined),outcome,[11],inactive
same,Potency,[12],inactive
same,Potency,[14],inactive
COc1c2occc2cc2ccc(=O)oc12,Potency,[12],inactive
same,Potency,[14],inactive
CN(C)c1ccc2nc3ccc(=[N+](C)C)cc-3sc2c1,Potency,[12],inactive
same,Potency,[14],inactive
